Compounds with a hit are over-represented: about 1% of the library has one in this group of screens.
Sa RN4220 lethal: S. aureus RN4220 growth inhibition; inhibition, % (no concentration beside the values); hit rate 0.33% among 330,000; OD600, 16 h; in the data active = inhibition above about 85%;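 also: plate controls were untreated cells for no effect and reference antibiotic for full effect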
PriA SSB inh: blocks PriA binding to SSB C-terminal tail; AlphaScreen SSBct-PriA binding, biotinylated peptide; inhibition, % at 33 µM; hit rate 0.6% among 430,000; in the data active = inhibition mostly above about 37%, no sharp cut-off; inactive = mostly below about 20%;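 also: plate controls were negative control peptide for no effect and reference peptide for full effect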
Mtb betalactam: beta-lactam sensitization of Mtb H37Rv | M. tuberculosis H37Rv growth with meropenem, percent inhibition | inhibition, % at 25 µM | hit rate 0.27% among 330,000 | AID 434955; call rule not given here;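 also: growth measured after seven days incubation then overnight dye step; 0% = bacteria only wells and 100% = bacteria with antibiotic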
Sa ugtP lethal: kills S. aureus RN4220 lacking UgtP; growth inhibition, % (concentration not given with the values); hit rate 0.54% among 330,000; S. aureus RN4220 ugtP deletion, OD600 growth, 16 h; in the data active = growth inhibition above about 68%;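 also: plate controls were untreated wells for no effect and antibiotic for full effect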
Mtb hypoxia inh: reduces hypoxia-regulated biosensor signal in M. tuberculosis; M. tuberculosis hypoxia-regulated fluorescent reporter, fluorescence; fluorescence inhibition, % (no concentration beside the values); hit rate 0.1% among 300,000; AID 1159583; in the data active = fluorescence inhibition mostly above about 23%, no sharp cut-off; inactive = mostly below about 17%
An asterisk follows results filed as active; u = inconclusive; x = no result shown; + = active, no number; ! = repeats disagree.

SMILES	Sa RN4220 lethal	PriA SSB inh	Mtb betalactam	Sa ugtP lethal	Mtb hypoxia inh
CCN(CC)CCN(C(=O)c1ccc(C(=O)c2ccccc2)cc1)c1nc2c(OC)cccc2s1	0.3	37.0*!	0.2	1.3	3.2
O=C(Cn1ncccc1=O)NCc1ccnc(-c2ccco2)c1	x	5.0	x	x	x
O=C(NN=Cc1cc(Cl)ccc1O)c1ccc(Br)cc1	73.7	-11.8	x	89.9*	12.9
O=C(COc1ccccc1C(=O)O)Nc1cccc(C(F)(F)F)c1	x	-18.0	x	x	x
CN1C(=O)CCc2cc(NC(=O)c3cc4ccccc4s3)ccc21	x	-6.0	x	x	x
Clc1cc2c(c3ncccc13)OCN(CCCN1CCOCC1)C2	x	105.0*	x	x	x
O=[N+]([O-])c1ccc(N2CCCNCC2)c2ncccc12	x	0.1	30.9	x	x
O=C(COc1ccc(Cl)cc1Cl)NC(=S)Nc1ccccc1C(=O)O	x	x	1.5	x	x
Cc1cccc(NC(=O)c2ccc(C(=O)c3ccccc3)cc2)n1	1.8	-14.4	28.9	5.8	8.7
CCOc1cc(Nc2ccc(NS(=O)(=O)c3cc(OC)c(C)cc3C)cc2)nc(C)n1	x	16.0	x	x	x
c1ccc(-c2nccc(-c3ccco3)n2)nc1	10.3	71.6*	85.2	3.7	3.5
CCCCCCCCCCCC1=C(O)C(=O)C=C(O)C1=O	99.5*	-14.3	2.8	99.6*	x
O=C(Cc1ccc(F)cc1)NC[C@H]1CCCN1c1ccccc1	x	11.0	x	x	x
O=C(O)CCc1ccc(-c2ccc(Br)cc2)n1-c1cccc(O)c1	35.4	-4.1	27.3	85.1*	-9.0
COc1ccc(-n2sc3c(c2=S)-c2cc(OC)ccc2NC3(C)C)cc1	-4.7	67.0	-1.0	83.7*	x
COc1cnc(-c2ccccn2)nc1N1CCOCC1	x	156.0*	x	x	x
c1ccc(-c2n[nH]c(-c3ccccn3)n2)nc1	2.4	92.9*	18.1	5.9	19.0
O=C(NCCN1CCN(c2ccccc2F)CC1)C(=O)Nc1ccon1	x	11.0	x	x	x
CSC1CC2CCC(C1)N2C(=O)c1ccc(C(C)(C)C)cc1 (stereo not given)	x	7.0	x	x	x
Cn1ncc(C#N)c1/N=C/N(Cc1ccccc1)Cc1ccccc1	x	x	9.4	x	x
O=C1CCn2c1c(O)c1ccccc1c2=O	x	9.3	x	x	x
CCN(CC)CCCNc1nc2ccccc2c2nc(-c3ccncc3)nn12	0.9	-21.4	0.1	-7.4	50.2*
O=C(Cc1ccc(Cl)cc1)Oc1cccc2cccnc12	8.3	-2.8	100.2	89.2*	-0.1
O=C(NNC1=C(C(=O)C(F)(F)F)CCC1)c1ccc(Br)cc1	100.7*	8.1	52.2	100.2*	6.6
O=[N+]([O-])c1ccc(NCCCN2CCOCC2)c2ncccc12	5.1	-1.9	0.1	8.9	6.8
SMILES	Sa RN4220 lethal	PriA SSB inh	Mtb betalactam	Sa ugtP lethal	Mtb hypoxia inh
Cc1cccc(-n2c(Cc3cccn3C)nnc2SCC(=O)N2CCN(c3ccccc3)CC2)c1C	x	36.0*	x	x	x
CCOC(=O)c1c(NC(=S)NCCc2ccccc2)sc2c1CC(C(C)C)OC2 (stereo not given)	5.5	3.5	8.6	8.3	-2.4
CSc1nc2c(c(-c3ccccc3)c1C#N)CCC2	-4.5	-75.3	7.4	83.4*	9.1
Cc1ccc2cc(CCNC(=S)NCCn3ccc4ccccc43)c(=O)[nH]c2c1	x	46.0*	x	x	x
CCOC(=O)c1sc(NC(=O)c2cc(N3CCCC3)ncn2)nc1C	x	-15.0	x	x	x
CC[n+]1c(/C=C/c2ccc(OC)c(OC)c2)ccc2ccccc21	1.0	-16.6	7.5	3.9	7.9
CCN(CC)c1ccc(C=NNS(=O)(=O)c2ccc(C)c([N+](=O)[O-])c2)cc1	-2.2	39.3*	x	-3.5	-10.3
COc1cc(N=Nc2ccc3ccccc3c2)ccc1O	6.3	81.7	89.0	93.7*	-3.5
CCOC(=O)CSc1ccc2nnc(-c3ccccn3)n2n1	x	90.0*	x	x	x
O=C(N/N=C/c1cccc2cccnc12)c1ccccc1O	x	+	99.0	x	x
O=C(Nc1cccc(NC(=O)c2ccccc2)n1)c1ccccc1	95.7*	-21.8	-0.6	31.2	7.3
COc1cccc(NCc2cc(=O)oc3cc(-c4ccccc4)c(O)cc23)c1	x	-2.4	5.8	x	x
O=C(c1cccs1)N(Cc1cccnc1)c1nc2cc3c(cc2s1)OCO3	x	-9.0	x	x	x
c1ccc(-c2ccc(-c3ccccn3)nn2)nc1	x	106.0*	45.8	x	x
CC(=O)c1nn(-c2ccccc2)cc1C(=O)c1ccc(C)cc1	3.3	-4.0	-3.9	-1.4	-0.3
C=CCN1C(=O)/C(=C/c2cccs2)SC1=NS(=O)(=O)c1ccccc1	x	4.0	x	x	x
O=C(NC[C@H](O)c1cccc2ccccc12)C(=O)Nc1ccc2c(c1)OCO2	x	0.0	x	x	x
CCOC(=O)N1CCN(C(=O)Cn2nc(C)n3nc(-c4ccc(OC)cc4)cc3c2=O)CC1	-0.3	-8.6	2.0	-7.9	-8.3
CCOC(=O)C1=C(COC(=O)c2ccc(OC)c(S(=O)(=O)N3CCOCC3)c2)NC(=O)NC1C (stereo not given)	1.3	8.3	x	1.7	18.0*
COc1cnc(-c2ccccn2)nc1Oc1ccccc1Cl	2.7	1.8	80.5	-1.9	5.0
O=C(Nc1ccc(Nc2ccc(-n3cccn3)nn2)cc1)c1ccco1	x	89.0*	x	x	x
Cn1cccc1C=NNC(=O)c1cc(-c2cccs2)nc2ccccc12	1.3	56.4	x	11.7	-4.6
c1cncc(-c2n[nH]c(-c3cnccn3)n2)c1	x	-6.0	x	x	x
COc1cccc(NCc2cc(=O)oc3cc(C)c(O)cc23)c1	97.3*	-10.2	-2.1	99.9*	-2.3
CCOC(=O)C(NCc1ccccn1)(NC(=O)c1cccnc1)C(F)(F)F (stereo not given)	13.3	50.7*	0.3	-17.5	x
SMILES	Sa RN4220 lethal	PriA SSB inh	Mtb betalactam	Sa ugtP lethal	Mtb hypoxia inh
O=C(Nc1nc(-c2cc(Cl)sc2Cl)cs1)c1cccs1	26.0	-15.0	99.0	18.5	-6.3
N#CCSc1cccc2cccnc12	x	84.5*	x	x	x
COCCn1c(C)cc(C(=O)COc2ccc(C)nc2[N+](=O)[O-])c1C	1.2	47.3*	-0.3	2.9	14.9
Cc1cc(NC(=O)Cc2ccc(F)cc2)n(-c2nc3c(cnn3-c3cccc(C)c3C)c(=O)[nH]2)n1	x	24.0	x	x	x
O=C(NCCC(O)c1ccco1)c1ccc(Br)o1 (stereo not given)	x	4.0	x	x	x
COc1cccc2cc(C(=O)NCC3CCN(c4ccc(C)nn4)CC3)oc12	x	5.0	x	x	x
O=C(CN1CC(=O)Oc2ccccc21)OCC(=O)c1ccc(Br)cc1	4.0	85.5*	4.6	-1.7	x
CC(=O)OCC1=C(C(=O)O)N2C(=O)C(NC(=O)c3ccc(COc4ccc(Cl)cc4)o3)C2SC1 (stereo not given)	99.4*	-5.8	-4.3	100.2*	10.8
CN(C)CCNc1ccc(CO)c2oc3ccc(O)cc3c(=O)c12	x	6.7	x	x	x
NC(=S)N=Nc1c(O)[nH]c2ccccc12	3.4	19.5	2.2	-6.9	1.7
COc1ccc2oc(C(=O)Nc3nc(-c4ccccn4)cs3)c(C)c2c1	9.0	42.1*	-4.7	-12.2	7.4
Cc1ccc(C(C)C)c(OCc2nn(CC(=O)c3ccc(OC(F)F)cc3)c3[n+]2CCCCC3)c1	100.5*	0.6	100.2	95.3*	x
Cc1ccc(Nc2c(-c3ccccn3)nc3cc(C)ccn23)cc1	100.4*	97.0	97.8	100.3*	22.6
CN1C(=O)C(C)(C)COc2ccc(NS(=O)(=O)c3cccs3)cc21	x	-15.0	x	x	x
COc1ccc(-n2c(Cc3cccn3C)nnc2SCC(=O)Nc2ccccc2F)cc1	10.1	-0.8	0.1	3.7	x
Cc1cccc(C(=O)Nn2cnc3c(cnn3-c3cccc(Cl)c3)c2=O)c1	x	9.0	x	x	x
O=c1c2ccccc2nc(SCc2cccc(F)c2)n1-c1cccc(S(=O)(=O)N2CCCC2)c1	96.6*	14.9	-2.9	93.7*	6.8
CC(=NNC(=O)c1cc(-c2cccs2)nc2ccccc12)c1ccccn1	6.4	85.1*	x	-2.6	10.6
